Results: PubChem BioAssay (Tox21)
Results filed as inconclusive are left out. Activity calls are given as the source filed them. Unless noted, calls follow the shape of the dose curve; as a rule, active = well fitted curve in the direction sought with a large enough effect in the repeat runs; inconclusive = weak or mixed curves; inactive = no such curve, though single readings can be large; an effect the other way counts as inactive or inconclusive.

How the values were obtained:
[1] = qHTS assay for small molecule agonists of the p53 signaling pathway (AID 651631; calls by dose curve; also: nearly all actives have a fitted effect of over 15% in size)
Summary of the method: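 Quantitative high-throughput format: 4,000 p53RE-bla HCT-116 cells/well, 5 h pre-incubation, 16 h compound exposure at 37 °C, 2 h room-temperature substrate step, fluorescence intensity measured.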

[2] = qHTS assay for small molecules that induce genotoxicity in human embryonic kidney cells expressing luciferase-tagged ATAD5 (AID 651632); also: nearly all actives have a fitted effect of over 15% in size
Summary of the method: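 Genotoxicity read-out via ATAD5-luciferase: HEK293T cells, 16 hr compound incubation at 37C, Amplite detection.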

[3] = qHTS assay for small molecule agonists of the p53 signaling pathway - cell viability (AID 651633; calls by dose curve;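 also: p53RE-bla HCT reporter cells with a stable beta-lactamase p53 reporter; series mostly up to about 83 µM; nearly all actives have a fitted effect of over 30% in size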)
Summary of the method: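 p53RE-bla cells were treated with compound for 16 hours at 37 C. Cytotoxicity was then measured as CellTiter-Glo luminescence after 30 min at room temperature.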

[4] = qHTS assay for small molecules that induce genotoxicity in human embryonic kidney cells expressing luciferase-tagged ATAD5 - cell viability (AID 651634; calls by dose curve; also: nearly all actives have a fitted effect of over 25% in size)
Summary of the method: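 Live-cell protease activity (CellTiter-Fluor, fluorescence) indicates viability. HEK293T cells with luciferase-tagged ATAD5; 15.5 hr compound treatment at 37C.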

[5] = qHTS assay for small molecule disruptors of the mitochondrial membrane potential - cell viability (AID 720634; calls by dose curve;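 also: human HepG2 liver cancer cells; series mostly up to about 83 µM; nearly all actives have a fitted effect of over 20% in size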)
Summary of the method: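 Human hepatoma HepG2 cells were treated for 1 hr with test chemicals, then given m-MPI dye and CellTiter-Glo. Cell viability reflects luminescence proportional to cellular ATP.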

[6] = qHTS assay for small molecule disruptors of the mitochondrial membrane potential (AID 720635)
Summary of the method: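 HepG2 cells exposed to compound 1 hr at 37C, then Mito-MPS dye 30 min. Ratio read of aggregate (540/590 nm) versus monomer (490/535 nm) fluorescence.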

[7] = qHTS assay to test for compound auto fluorescence at 590 nm (red) in HepG2 cells (AID 720674)
Summary of the method: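 Fluorescence at 590 nm emission following 540 nm excitation was recorded from HepG2 wells one hour after compound transfer, with DMSO-only wells as vehicle and Rose Bengal sodium equivalency as the scale.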

[8] = qHTS assay to test for compound auto fluorescence at 535 nm (green) in HepG2 cells (AID 720675)
[9] = qHTS assay to test for compound auto fluorescence at 460 nm (blue) in HEK293 cells (AID 720678)
Summary of the method: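 Triamterene serves as the blue fluorophore standard. Compound signal at 405/460 nm is read in HEK293 wells (2,000 cells, 10% dialyzed FBS) after overnight treatment at 37C.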

[10] = qHTS assay to test for compound auto fluorescence at 590 nm (red) in HEK293 cells (AID 720679)
Summary of the method: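 We plated HEK293 cells in 10% dialyzed FBS medium, let them adhere for 4-5 hr, then added 23 nL compound. Overnight at 37C and 5% CO2 preceded fluorescence measurement at 540/590nm.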

[11] = qHTS assay to test for compound auto fluorescence at 535 nm (green) in HEK293 cells (AID 720680)
[12] = qHTS assay to test for compound auto fluorescence at 460 nm (blue) in HEK293 cell free culture (AID 720681)
Summary of the method: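 Compounds were added to cell-free DMEM with 10% FBS and fluorescence read directly. The blue channel used 405 nm excitation and 460 nm emission, with triamterene as the reference fluorophore.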

[13] = qHTS assay to test for compound auto fluorescence at 535 nm (green) in HEK293 cell free culture (AID 720682)
Summary of the method: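 Measurement is a direct plate read of green fluorescence (485 nm in, 535 nm out) after compound addition to serum-supplemented DMEM lacking cells, with fluorescein used to express intensities.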

[14] = qHTS assay to test for compound auto fluorescence at 590 nm (red) in HEK293 cell free culture (AID 720683)
Summary of the method: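 Cell-free wells of DMEM with 10% FBS received compound, and intrinsic fluorescence was read at excitation/emission 540/590 nm. Values expressed as equivalence to Rose Bengal sodium.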

[15] = qHTS assay to test for compound auto fluorescence at 590 nm (red) in HepG2 cell free culture (AID 720684)
Summary of the method: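 Compounds are added to culture medium (MEM, 10% FBS) lacking cells, then fluorescence is read at excitation 540 nm, emission 590 nm, with Rose Bengal sodium as the equivalency standard.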

[16] = qHTS assay to test for compound auto fluorescence at 460 nm (blue) in HepG2 cell free culture (AID 720685)
Summary of the method: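 Compound (23 nL) or DMSO pinned into cell-free MEM with 10% FBS; blue fluorescence read at 405/460 nm excitation/emission, expressed as auto-fluorescence equivalency to triamterene.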

[17] = qHTS assay to test for compound auto fluorescence at 535 nm (green) in HepG2 cell free culture (AID 720686)
[18] = qHTS assay to test for compound auto fluorescence at 460 nm (blue) in HepG2 cells (AID 720687)
Summary of the method: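 HepG2 cells in MEM with 10% FBS, attached overnight at 37 C, were exposed to compound or DMSO for 1 hr at 37 C, 5% CO2. Blue fluorescence was read at 405/460 nm, with triamterene as reference fluorophore.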

[19] = biological target: Glucocorticoid receptor (Homo sapiens) (UniProt P04150); test: qHTS assay to identify small molecule agonists of the glucocorticoid receptor (GR) signaling pathway (AID 720691; active = well fitted activation curve with a large enough effect in the signal ratio in the repeat runs, not every such curve was filed as active; the % refers to the signal ratio)
Summary of the method: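 Beta-lactamase reporter activity, read as fluorescence intensity, was measured in GR-bla HeLa cells exposed to compounds for 18 h at 37 C and then loaded with LiveBLAzer B/G FRET substrate for 2 h at room temperature.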

[20] = biological target: Glucocorticoid receptor (Homo sapiens) (UniProt P04150); test: qHTS assay to identify small molecule antagonists of the glucocorticoid receptor (GR) signaling pathway (AID 720692; active = well fitted inhibition curve with a large enough effect in the signal ratio in the repeat runs, not every such curve was filed as active; the % refers to the signal ratio)
Summary of the method: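 Fluorescence from cleaved LiveBLAzer B/G FRET substrate reports GRE-driven beta-lactamase in HeLa cells; compounds are tested against 5 nM dexamethasone (final) over 18 h at 37 C, substrate incubation 2 h at room temperature.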
% is scaled to controls: 0 for no effect and ±100 for the full control effect.

Glucocorticoid receptor (Homo sapiens), sequence (P04150 whole entry, looked up): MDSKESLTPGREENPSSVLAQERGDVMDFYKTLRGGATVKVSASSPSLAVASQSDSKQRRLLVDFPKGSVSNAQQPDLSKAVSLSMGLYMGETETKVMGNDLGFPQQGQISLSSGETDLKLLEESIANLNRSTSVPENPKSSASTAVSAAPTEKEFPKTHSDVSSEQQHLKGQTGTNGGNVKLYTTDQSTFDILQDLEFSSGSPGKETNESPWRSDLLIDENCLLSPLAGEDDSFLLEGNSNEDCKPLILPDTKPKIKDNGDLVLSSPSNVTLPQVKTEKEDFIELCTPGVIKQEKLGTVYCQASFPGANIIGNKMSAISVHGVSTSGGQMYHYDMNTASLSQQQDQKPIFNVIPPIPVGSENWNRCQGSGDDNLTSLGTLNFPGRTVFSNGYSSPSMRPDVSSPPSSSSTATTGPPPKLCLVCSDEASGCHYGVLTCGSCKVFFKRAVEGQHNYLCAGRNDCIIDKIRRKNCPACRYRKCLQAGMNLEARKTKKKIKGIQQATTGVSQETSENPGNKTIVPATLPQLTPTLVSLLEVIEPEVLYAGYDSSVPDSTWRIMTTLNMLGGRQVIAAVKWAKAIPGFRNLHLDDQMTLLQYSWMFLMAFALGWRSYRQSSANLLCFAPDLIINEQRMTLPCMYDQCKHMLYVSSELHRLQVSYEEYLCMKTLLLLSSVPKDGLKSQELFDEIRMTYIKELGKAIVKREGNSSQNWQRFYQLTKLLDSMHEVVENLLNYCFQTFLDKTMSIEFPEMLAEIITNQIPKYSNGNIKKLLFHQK

CC(=O)OCC[N+](C)(C)C
inactive: Potency [1] | Potency [2] | Potency [3] | Potency [4] | Potency [5] | Potency [6] | outcome [7] | outcome [8] | Potency [9] | outcome [10] | outcome [11] | Potency [12] | outcome [13] | outcome [14] | outcome [15] | Potency [16] | outcome [17] | Potency [18] | Potency [19] | Potency [20]

O=C1c2ccccc2C(=O)C1c1ccc(Br)cc1
inactive: Potency [1] | Potency [2] | Potency [3] | Potency [4] | Potency [5] | Potency [6] | outcome [7] | outcome [8] | Potency [9] | outcome [10] | outcome [11] | Potency [12] | outcome [13] | outcome [14] | outcome [15] | Potency [16] | outcome [17] | Potency [18]

C=C1c2cccc(O)c2C(O)=C2C(=O)[C@]3(O)C(O)=C(C(N)=O)C(=O)[C@@H](N(C)C)[C@@H]3[C@@H](O)[C@H]12
inactive: Potency [1] | Potency [2] | Potency [3] | Potency [4] | Potency [5] | Potency [6] | fluorescence, relative to Rose Bengal [7] -0.284% [at 18.6 µM] | fluorescence, % of triamterene [9] 1.67% [at 18.6 µM] | fluorescence, % of fluorescein [11] 0.0422% [at 18.6 µM] | fluorescence, % of fluorescent control [12] 1.43% [at 18.6 µM] | fluorescence, % of Rose Bengal [15] -0.515% [at 18.6 µM] | fluorescence, % of fluorescent control [16] 1.61% [at 18.6 µM] | fluorescence, % of fluorescein control [17] -0.0019% [at 18.6 µM] | fluorescence, % of fluorescent control [18] 1.19% [at 18.6 µM] | Potency [19] | Potency [20]

O[C@@H]1CO[C@H]2[C@@H]1OC[C@@H]2O
inactive: Potency [1] | Potency [2] | Potency [3] | Potency [4] | Potency [5] | Potency [6] | outcome [7] | Potency [9] | outcome [11] | Potency [12] | outcome [13] | outcome [14] | outcome [15] | Potency [16] | Potency [18] | Potency [19] | Potency [20]

COc1cc(C(=O)NCCCCCC(=O)O)cc(OC)c1OC
inactive: Potency [1] | Potency [2] | Potency [3] | Potency [4] | Potency [5] | Potency [6] | outcome [7] | outcome [8] | Potency [9] | outcome [10] | outcome [11] | Potency [12] | outcome [13] | outcome [15] | Potency [16] | outcome [17] | Potency [18] | Potency [19]

CCOC(=O)[C@H](CCc1ccccc1)N[C@@H](C)C(=O)N(CC(=O)O)C1Cc2ccccc2C1
inactive: Potency [1] | Potency [2] | Potency [3] | Potency [4] | Potency [5] | Potency [6] | outcome [7] | outcome [8] | Potency [9] | outcome [10] | outcome [11] | Potency [12] | outcome [14] | outcome [15] | Potency [16] | Potency [18] | Potency [19]

CC(=O)[C@H]1[C@H](C#N)C[C@H]2[C@@H]3CC=C4C[C@@H](O)CC[C@]4(C)[C@H]3CC[C@@]21C
inactive: Potency [1] | Potency [2] | Potency [3] | Potency [4] | Potency [5] | Potency [6] | outcome [8] | Potency [9] | outcome [10] | outcome [11] | Potency [12] | outcome [13] | outcome [14] | outcome [15] | Potency [16] | outcome [17] | Potency [18] | Potency [19]

CC(C)(O)c1ccc(CNC(=O)c2cccnc2Oc2ccc3nonc3c2)cc1
inactive: Potency [1] | Potency [2] | Potency [3] | Potency [4] | Potency [5] | Potency [6] | outcome [7] | outcome [8] | Potency [9] | outcome [10] | outcome [11] | Potency [12] | outcome [13] | outcome [14] | outcome [15] | Potency [16] | outcome [17] | Potency [18] | Potency [19] | Potency [20]
